According to article PMC7819943, “Rice protein-binding microarrays: a tool to detect cis-acting elements near promoter regions in rice”:
In all, about 35,000 sequences were measured (“fluorescence intensity (a.u.)”: median about 10,000, highest 2% from about 52,000 on). The full list was thinned out, with the highest values kept by preference.

Target: T1, OsWOX13 (Oryza sativa, UniProt Q5QMM3 1-267)
T1 sequence: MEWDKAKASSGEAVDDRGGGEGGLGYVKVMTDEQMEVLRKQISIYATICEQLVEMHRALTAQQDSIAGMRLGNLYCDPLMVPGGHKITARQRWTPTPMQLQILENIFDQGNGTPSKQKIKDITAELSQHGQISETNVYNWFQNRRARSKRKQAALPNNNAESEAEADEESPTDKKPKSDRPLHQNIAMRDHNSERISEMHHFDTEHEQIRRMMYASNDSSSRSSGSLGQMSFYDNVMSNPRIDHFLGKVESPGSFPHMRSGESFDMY
Experiment: protein-binding microarray (RPBM); PBS, 2% BSA, 51.3 ng/ul salmon testes DNA, 50 uM zinc acetate, 200 nM TF, 25 C, 1 h; high values mean tight binding
Settings: protein: recombinant; tags: N-terminal polyhistidine and DsRed monomer fusion (pET32a); label: CyDye5-dUTP incorporated in the synthesized complementary strand; 3' TTTTT single-stranded linker to array surface; dsDNA, one strand shown
Procedure, shortened: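 Using Ni–NTA, transcription factors fused N-terminally to polyhistidine and DsRed were purified after expression in E. coli BL21-CodonPlus. These were incubated at 200 nM with a blocked, double-stranded custom Agilent array for 1 h at 25 °C in a buffer containing 50 µM zinc acetate, and the array was washed. The binding signal is per-feature fluorescence intensity (arbitrary units) on an Axon 4000B scanner.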

“CATTATTGATTGATTGATTCGCAGATTCGCCGCTGCCACCCGGAGTCACCTAGTGCAG” was tested. Which binding signal did it give?
Its binding signal is 57200 fluorescence intensity (a.u.).

For “CCAAGATGAATTGGAACTTTGCACACCAACCAAATAGGGGCGGAGTCACCTAGTGCAG”, which binding signal is on record?
The binding signal was 3580 fluorescence intensity (a.u.).

With “CTCAAAATTTAAATTTAAGGTTAAAAGTTAAAATTTTACGCGGAGTCACCTAGTGCAG” as the sequence, how does the binding signal read?
Its binding signal is 21200 fluorescence intensity (a.u.).

“TATTAATTTGTAATTAATATTGAATAACGCTGCGTGAGTACGGAGTCACCTAGTGCAG” was tested. Which binding signal did it give?
Its binding signal is 45900 fluorescence intensity (a.u.).

With “ATTACATTGACTAATAGATGATTTAGAGCTAATAGTGGGCCGGAGTCACCTAGTGCAG” as the sequence, how does the binding signal read?
Its binding signal is 25200 fluorescence intensity (a.u.).

With “ATTAGGTGTTTCCAGTTAATTAAAGTCATGTAGTACGGATCGGAGTCACCTAGTGCAG” as the sequence, how does the binding signal read?
Its binding signal is 3680 fluorescence intensity (a.u.).

For “TCTAGCTATTAATTTGCTCTCATTTATAACTTAGCCGCTACGGAGTCACCTAGTGCAG”, which binding signal is on record?
The binding signal was 6390 fluorescence intensity (a.u.).

With “AATAACTGATGACTGTGAATGATTGATACGATGTAGTAGGCGGAGTCACCTAGTGCAG” as the sequence, how does the binding signal read?
Its binding signal is 65300 fluorescence intensity (a.u.).

How did the binding signal turn out when “GATAACTGGTGTGGAGGCTGCGGCGTGGGTGGTAAAGCACCGGAGTCACCTAGTGCAG” was run?
The binding signal was 3220 fluorescence intensity (a.u.).

For “GTTTTGATAAATTGATTTAAAACGCTTTATAAGAAGTGTCCGGAGTCACCTAGTGCAG”, which binding signal is on record?
The binding signal was 43800 fluorescence intensity (a.u.).

Which binding signal does the source give for “TAAAATAAATCAAATTAATACAAGTGAGATATCTTAGTAACGGAGTCACCTAGTGCAG” here?
Its binding signal is 6480 fluorescence intensity (a.u.).

Which binding signal does the source give for “CAATCATTGATTGTTACTTTGTTAGTAATTGGTTAGTATACGGAGTCACCTAGTGCAG” here?
The binding signal was 30100 fluorescence intensity (a.u.).

With “GTGCTAATATAATTTAAATAACTAGTTTGACGGACAAATCCGGAGTCACCTAGTGCAG” as the sequence, how does the binding signal read?
Its binding signal is 10800 fluorescence intensity (a.u.).

“TTTGCCACTAATTAATCTACTAATGGCTTATGATAGTCATCGGAGTCACCTAGTGCAG” was tested. Which binding signal did it give?
The binding signal was 10700 fluorescence intensity (a.u.).

“CACATAATTGAACTGCTAATTTTATTCTAGTCGGAAGCACCGGAGTCACCTAGTGCAG” was tested. Which binding signal did it give?
Its binding signal is 54600 fluorescence intensity (a.u.).

How did the binding signal turn out when “CCAGATTGATGGCTATCATCAGGCCATGCTGTTCTCGTCTCGGAGTCACCTAGTGCAG” was run?
Its binding signal is 59800 fluorescence intensity (a.u.).

Which binding signal does the source give for “CACCAATCAGGGTTCCAAGTAGAAGAGGTGGGCAGAGAGCCGGAGTCACCTAGTGCAG” here?
The binding signal was 6870 fluorescence intensity (a.u.).

Which binding signal does the source give for “GGCCTAATTCATTGACGGGAACTAAGTGGGCTGAATTCGTCGGAGTCACCTAGTGCAG” here?
Its binding signal is 7250 fluorescence intensity (a.u.).

For “AATTGAAATAATTGGAAATTTTCATATTTATATATTAAACCGGAGTCACCTAGTGCAG”, which binding signal is on record?
Its binding signal is 5800 fluorescence intensity (a.u.).

For “AACGCAATCAGTGGGAGATCAATCGCAAAATCACCATCATCGGAGTCACCTAGTGCAG”, which binding signal is on record?
Its binding signal is 11000 fluorescence intensity (a.u.).

With “CGATGATTGTTAGTATACACTATATGTATGGTGTTTATCCCGGAGTCACCTAGTGCAG” as the sequence, how does the binding signal read?
Its binding signal is 40600 fluorescence intensity (a.u.).

For “GCTTGATTGCCACACAAATTTTGACAATACGACCCTTTACCGGAGTCACCTAGTGCAG”, which binding signal is on record?
The binding signal was 42900 fluorescence intensity (a.u.).

Which binding signal does the source give for “TATTAAATTGACTATAGATGATTTGGAGCTAGTAATTGGCCGGAGTCACCTAGTGCAG” here?
Its binding signal is 36800 fluorescence intensity (a.u.).

Which binding signal does the source give for “AACTAAAATTACATATGTAAATTTAGTTGATATGACATGTCGGAGTCACCTAGTGCAG” here?
Its binding signal is 24600 fluorescence intensity (a.u.).

For “TGAATGATTGCTCTTGTGCTAAGAGAATAGACTTTATCCCCGGAGTCACCTAGTGCAG”, which binding signal is on record?
Its binding signal is 32000 fluorescence intensity (a.u.).

“CTAGATGATTGGCTATCATCACCTGTTCACAATCTTATGTCGGAGTCACCTAGTGCAG” was tested. Which binding signal did it give?
The binding signal was 61900 fluorescence intensity (a.u.).

“TTTAATTTTATGTTTTGATTTTAATCTATATCTCTTCTCTCGGAGTCACCTAGTGCAG” was tested. Which binding signal did it give?
The binding signal was 22600 fluorescence intensity (a.u.).

“TGTTTTGATTGTTTCTTATTACTCCCTCCGATTATAAATACGGAGTCACCTAGTGCAG” was tested. Which binding signal did it give?
The binding signal was 25500 fluorescence intensity (a.u.).

For “AATCCATAATTAGAGAATGTTTACTGTAGCATCACATAGGCGGAGTCACCTAGTGCAG”, which binding signal is on record?
Its binding signal is 15900 fluorescence intensity (a.u.).

Which binding signal does the source give for “TTAAATTATATTTATATCAAATTATACTTTGATCAATACTCGGAGTCACCTAGTGCAG” here?
Its binding signal is 39900 fluorescence intensity (a.u.).

“TCTCATACAATCAACAACCTTAAACACATCAGCTCTAGTACGGAGTCACCTAGTGCAG” was tested. Which binding signal did it give?
Its binding signal is 4160 fluorescence intensity (a.u.).

How did the binding signal turn out when “ATTAACGACTTTTAATTTGAAACGGATTGAGTAGCTAGTTCGGAGTCACCTAGTGCAG” was run?
The binding signal was 16100 fluorescence intensity (a.u.).

“AATTAATAAAATAAATCTATTACAGTTAACTAAAGGTATTCGGAGTCACCTAGTGCAG” was tested. Which binding signal did it give?
The binding signal was 5780 fluorescence intensity (a.u.).

How did the binding signal turn out when “ACTAGCTAAATTATACCATGTTAACTTATACTATATTAGTCGGAGTCACCTAGTGCAG” was run?
The binding signal was 9700 fluorescence intensity (a.u.).

With “ACAATTGAATGATTGATTGCAGCTCAAGCTTCAATCCGCACGGAGTCACCTAGTGCAG” as the sequence, how does the binding signal read?
Its binding signal is 63900 fluorescence intensity (a.u.).

For “GAGCGATTATAAAATTAATTGCTCCGCGGCTTAAGCCGAGCGGAGTCACCTAGTGCAG”, which binding signal is on record?
Its binding signal is 5680 fluorescence intensity (a.u.).

With “ACTAAAATTTGATAAAATTTATTTTGCCTATAATATAAACCGGAGTCACCTAGTGCAG” as the sequence, how does the binding signal read?
Its binding signal is 6120 fluorescence intensity (a.u.).

“TTGCTAATTAATTTATGTTAATTAGTAGCTAACCTAGCTGCGGAGTCACCTAGTGCAG” was tested. Which binding signal did it give?
The binding signal was 65200 fluorescence intensity (a.u.).

“ATGTCATTTTAAAGTTTAATTAATTAGATAATTACCTTCTCGGAGTCACCTAGTGCAG” was tested. Which binding signal did it give?
Its binding signal is 17500 fluorescence intensity (a.u.).

Which binding signal does the source give for “TGCGTGATTGTTGGGATTATTTTATTAATTGATCCAATGGCGGAGTCACCTAGTGCAG” here?
Its binding signal is 57200 fluorescence intensity (a.u.).

Which binding signal does the source give for “TCGATCACAAATTAATATTGTTTGCATACATACTCATATGCGGAGTCACCTAGTGCAG” here?
Its binding signal is 6200 fluorescence intensity (a.u.).

With “AGGTTGCAATCATTGGCCAGACGTTGCATGTCGTTGTTGACGGAGTCACCTAGTGCAG” as the sequence, how does the binding signal read?
Its binding signal is 13700 fluorescence intensity (a.u.).
